Unmarked numbers belong to inactive results. The rule behind the calls is not given here.
The molecules below were run on HIV-1 nucleocapsid protein NCp7 (binding to TG oligonucleotide) (assay: HIV Nucleocapsid (AID 346;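 note: potency is for inhibitors that block NC binding and lower polarization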)). Details: HIV-1 NC / fluorescein-TGTGTGTG probe, fluorescence polarization.
Outline: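 Fluorescence polarization binding of 100 nM HIV-1 NC to 10 nM fluorescein-labelled TG4xF oligonucleotide. Buffer was Hepes pH 7.5 with 250mM NaCl, 1uM ZnCl2, TCEP and 2-mercaptoethanol. Compounds were incubated 1 hr at room temperature before the read.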
Potency is the fitted concentration of half-maximal effect.

Structure (SMILES) | Potency [µM]
COc1ccc(-c2nc3cnc(N(C)C)nc3n(C)c2=O)cc1 | > 4
Cc1noc(C)c1-c1nccc(N2CCNCC2)n1 | > 20
COc1ccccc1CNc1cc(-c2ccccc2Cl)ncn1 | > 20
COc1ccccc1-c1nccc(Nc2ccc(F)cc2)n1 | > 20
CN(C)c1ncc2nc(CCc3ccccc3)c(=O)n(C3CC3)c2n1 | > 20
COc1ccccc1-c1cc(NCc2ccccc2)ncn1 | > 20
CN1CCN(c2ncc3nc(-c4cc(F)cc(F)c4)c(=O)n(CCc4ccccc4)c3n2)CC1 | > 20
COc1ccc(-n2c(=O)c(-c3ccccc3)nc3cnc(N4CCN(C)CC4)nc32)cc1 | > 20
Cc1cnc(CNc2cc(-c3ccccc3C(F)(F)F)ncn2)cn1 | > 20
Cc1noc(C)c1-c1nc(Nc2ccncc2)c2ccccc2n1 | > 20
COc1ccc2[nH]cc(CCNc3cc(-c4ccccc4Cl)ncn3)c2c1 | > 20
CCNc1ncc2nc(-c3ccccc3)c(=O)n(C[C@H]3CCCO3)c2n1 | > 20
CNc1nc(-c2cccc(NS(C)(=O)=O)c2)nc2ccccc12 | > 20
Cn1cc(-c2nc3cnc(Oc4ccccc4)nc3n(C)c2=O)c2ccccc21 | > 20
Cn1c(=O)c(-c2ccc(Cl)cc2)nc2cnc(Oc3ccccc3)nc21 | > 20
COc1ccccc1CNc1ncnc2ccc(-c3cccnc3)cc12 | > 20
COc1ccc(-n2c(=O)c(-c3ccccc3)nc3cncnc32)cc1 | > 20
COCC(=O)N1CCC2(CCCN(C(=O)Nc3ccccc3)C2)CC1 | > 20
Cc1cccc(CNc2nc(-c3ccc(C(=O)N(C)C)cc3)nc3ccccc23)c1 | > 20
O=c1c(-c2ccc(F)cc2)nc2cncnc2n1Cc1ccccc1 | > 20

Structure (SMILES) | Potency [µM]
COc1ccccc1CN1CC2(CCN(S(=O)(=O)c3ccccc3)CC2)C1 | > 20
COCC(=O)N1CCC[C@@]2(CCN(C(c3ccccc3)c3ccccc3)C2)C1 | > 20
COc1ccccc1-c1nccc(-n2ccnc2)n1 | > 20
COc1ccccc1-c1nccc(NCc2ccccc2)n1 | > 20
COc1cccc(-c2nc(N3CCNCC3)c3ccccc3n2)c1 | > 20
Cc1noc(C)c1-c1nc(NCc2ccccc2)c2ccccc2n1 | > 20
O=C(Oc1ccccc1)N1CCC2(CCCN(c3ccccn3)C2)CC1 | > 20
COc1ccccc1-c1cncnc1Nc1ccccc1 | > 20
COCCn1c(=O)c(-c2cccs2)nc2cnc(Oc3ccc(OC)cc3)nc21 | > 20
COCCn1c(=O)c(C)nc2cncnc21 | > 20
Cn1c(=O)c(-c2ccccc2)nc2cncnc21 | > 20
COc1ncc2nc(-c3ccccc3)c(=O)n(C[C@H]3CCCO3)c2n1 | > 20
COc1ccccc1-c1nc(NCCNC(C)=O)c2ccccc2n1 | > 20
CN(C)Cc1ccccc1-c1ccc2ncnc(NCc3ccccc3)c2c1 | > 20
COc1cccc(Cn2c(=O)cnc3cnc(Nc4cccc(OC)c4)nc32)c1 | > 20
N#Cc1cccc(-c2nccc(NCc3cccs3)n2)c1 | > 20
O=C(Nc1ccccc1)N1CCCC2(CCN(C(=O)c3ccco3)CC2)C1 | > 20
CN1CCN(c2ncc3nc(-c4cccc(C#N)c4)c(=O)n(C)c3n2)CC1 | > 20
COc1cccc(-c2cc(NCc3cccs3)ncn2)c1 | > 20

— PubChem BioAssay (NCATS)
